A number with no mark means an inactive call. For some assays here: Entries with a potency or affinity are not part of this list. Calls of active or inactive are those of the source. Unless noted, no rule for the calls is given here.

Here are results for 22 compounds from PubChem BioAssay.

The nature of assay [1]: antimalarial activity against Dd2 strain (AID 2302;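 active = growth inhibition above 50% at the single 2 µM test dose, taken to imply half-maximal potency below 2 µM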;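 also: 0% = DMSO untreated growth and 100% = chloroquine plus artemisinin killed control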). The conditions noted are these: P. falciparum Dd2 in RBCs, LDH growth readout, 72 h; at 2 µM; stronger effect = higher value.
Assay [2] is described as follows: human hepatoma cell viability loss – ATP luminescence, cytotoxicity control for P. falciparum antimalarial project, primary screen (AID 2303;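 active = inhibition above 50%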;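 also: 0% = DMSO wells and 100% = digitonin-killed cells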). Particulars: HepG2 viability, 24-48 h, at 10 µM, stronger effect = higher value.
In assay [3] the target is L-lactate dehydrogenase (Plasmodium falciparum (isolate CDC / Honduras)) (UniProt Q27743). Nature of the assay: PfLDH activity inhibition – cell lysate, 3D7 strain, counter-screen for P. falciparum growth inhibition project (AID 2304).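 Also: 0% = vehicle and 100% = reference inhibitor.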 Particulars: P. falciparum 3D7 crude extract, LDH APAD/NBT absorbance; at 2 µM; stronger effect = higher value. On the technique in general: A counterscreen serves to expose hits that act by an unwanted route or on another target.
L-lactate dehydrogenase (Plasmodium falciparum (isolate CDC / Honduras)), sequence (Q27743 whole entry, looked up): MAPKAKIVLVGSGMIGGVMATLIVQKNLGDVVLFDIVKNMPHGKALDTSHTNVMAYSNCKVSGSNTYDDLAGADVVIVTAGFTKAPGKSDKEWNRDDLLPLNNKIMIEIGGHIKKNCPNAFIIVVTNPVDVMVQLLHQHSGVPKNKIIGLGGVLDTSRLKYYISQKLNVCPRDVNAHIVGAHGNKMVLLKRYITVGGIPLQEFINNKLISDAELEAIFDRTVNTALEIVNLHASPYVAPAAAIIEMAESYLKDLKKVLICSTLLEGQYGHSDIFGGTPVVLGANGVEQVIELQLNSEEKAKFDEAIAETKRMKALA

A short description of assay [4]: inhibition of 3D7 malaria parasite growth – strain 3D7 (AID 2306).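 Also: 0% = DMSO wells and 100% = chloroquine plus artemisinin control wells.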 The conditions noted are these: P. falciparum 3D7 erythrocytic growth, LDH absorbance, 72 h; at 2 µM; stronger effect = higher value.
The target of assay [5] is Calcium-dependent protein kinase 1 (Plasmodium falciparum (isolate 3D7)) (UniProt P62344). Nature of the assay: PfCDPK1 kinase inhibitors, biochemical, TCAMS library (AID 1159585; cut-off not given, nearly all actives have IC50 up to about 0.98 µM;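 also: inhibitors leave more ATP so luminescence rises with inhibition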). The conditions noted are these: recombinant PfCDPK1, Kinase-Glo ATP depletion luminescence. In general terms: In Kinase-Glo more light means more ATP remaining.
Calcium-dependent protein kinase 1 (Plasmodium falciparum (isolate 3D7)), sequence (P62344 whole entry, looked up): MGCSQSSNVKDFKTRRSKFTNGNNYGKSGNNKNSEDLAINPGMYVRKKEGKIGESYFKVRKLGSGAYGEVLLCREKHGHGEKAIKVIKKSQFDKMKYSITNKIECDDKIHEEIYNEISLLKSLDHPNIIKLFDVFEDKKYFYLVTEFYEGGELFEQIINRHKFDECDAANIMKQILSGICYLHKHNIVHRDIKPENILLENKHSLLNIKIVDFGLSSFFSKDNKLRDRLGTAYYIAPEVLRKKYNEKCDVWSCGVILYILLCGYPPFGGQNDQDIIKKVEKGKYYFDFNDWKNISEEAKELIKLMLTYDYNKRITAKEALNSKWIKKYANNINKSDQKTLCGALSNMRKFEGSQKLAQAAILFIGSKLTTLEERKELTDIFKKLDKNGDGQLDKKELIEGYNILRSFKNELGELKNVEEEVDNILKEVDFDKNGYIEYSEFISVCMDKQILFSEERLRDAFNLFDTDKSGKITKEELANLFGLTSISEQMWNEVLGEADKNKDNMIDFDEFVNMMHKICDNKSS
Assay [6] deals with Protein kinase 7 (PK7), Plasmodium falciparum 3D7 (PF3D7_0213400) (UniProt Q7YTF7). In words: inhibition of Plasmodium PK7 catalytic activity – biochemical, TCAMS antimalarial set, Kinase-Glo luminescence (AID 1159587). Particulars: recombinant PfPK7, Kinase-Glo ATP depletion luminescence.
Protein kinase 7 (PK7), Plasmodium falciparum 3D7 (PF3D7_0213400), sequence (Q7YTF7 1-343): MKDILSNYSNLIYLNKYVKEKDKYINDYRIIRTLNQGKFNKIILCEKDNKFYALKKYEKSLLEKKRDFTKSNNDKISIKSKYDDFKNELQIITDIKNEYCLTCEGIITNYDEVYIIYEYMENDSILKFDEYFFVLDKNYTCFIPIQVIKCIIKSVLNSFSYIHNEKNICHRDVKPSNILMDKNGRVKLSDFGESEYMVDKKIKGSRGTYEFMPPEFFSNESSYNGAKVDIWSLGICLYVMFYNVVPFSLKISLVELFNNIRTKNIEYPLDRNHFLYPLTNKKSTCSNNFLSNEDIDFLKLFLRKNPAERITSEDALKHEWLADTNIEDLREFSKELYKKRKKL
For assay [7], the target named is Calcium-dependent protein kinase 4 (Plasmodium falciparum (isolate 3D7)) (UniProt Q8IBS5). In words: PfCDPK4 kinase inhibitors, biochemical, TCAMS library (AID 1159588; cut-off not given, nearly all actives have IC50 up to about 0.91 µM). Particulars: recombinant PfCDPK4, Kinase-Glo ATP depletion luminescence.
Calcium-dependent protein kinase 4 (Plasmodium falciparum (isolate 3D7)), sequence (Q8IBS5 whole entry, looked up): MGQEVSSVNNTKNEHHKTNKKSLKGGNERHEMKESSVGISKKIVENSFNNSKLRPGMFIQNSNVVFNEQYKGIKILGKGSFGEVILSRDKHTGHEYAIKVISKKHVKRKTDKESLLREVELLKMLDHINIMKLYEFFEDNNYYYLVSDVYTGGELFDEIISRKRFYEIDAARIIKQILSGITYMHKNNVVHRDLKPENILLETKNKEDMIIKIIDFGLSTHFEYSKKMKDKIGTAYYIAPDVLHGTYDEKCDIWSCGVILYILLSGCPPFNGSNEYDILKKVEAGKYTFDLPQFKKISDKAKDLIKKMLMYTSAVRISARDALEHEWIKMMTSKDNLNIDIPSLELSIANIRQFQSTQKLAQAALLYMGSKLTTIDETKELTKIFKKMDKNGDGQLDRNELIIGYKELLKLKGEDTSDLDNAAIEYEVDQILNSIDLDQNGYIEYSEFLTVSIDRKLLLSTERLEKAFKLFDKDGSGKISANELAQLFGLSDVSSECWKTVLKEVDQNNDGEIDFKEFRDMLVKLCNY
In assay [8] the target is Plasmodium falciparum protein kinase 6 (PK6, PF3D7_1337100) (UniProt Q8IDW1). In words: PfPK6 kinase inhibitors, biochemical, TCAMS library (AID 1159586). The conditions noted are these: recombinant PfPK6, Kinase-Glo ATP depletion luminescence.
Plasmodium falciparum protein kinase 6 (PK6, PF3D7_1337100), sequence (Q8IDW1 1-305): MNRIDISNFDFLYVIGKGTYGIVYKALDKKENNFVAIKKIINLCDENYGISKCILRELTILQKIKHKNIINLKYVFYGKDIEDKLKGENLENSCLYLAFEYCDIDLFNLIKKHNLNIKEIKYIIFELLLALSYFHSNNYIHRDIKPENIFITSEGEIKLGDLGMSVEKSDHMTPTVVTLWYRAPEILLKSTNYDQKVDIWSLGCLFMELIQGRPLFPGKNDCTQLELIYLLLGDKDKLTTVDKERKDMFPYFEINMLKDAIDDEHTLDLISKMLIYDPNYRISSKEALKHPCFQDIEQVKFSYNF

One may read the inhibition as the drop in the measured response relative to a control, in per cent. Turning to `CN1CCC(NC(=O)c2cccc(Nc3cc(Nc4cccc(Br)c4)ncn3)c2)CC1`, the growth inhibition in assay [1] was 6%; in assay [4], 94% (active). Further, the inhibition was 25% in assay [2] and 1% in assay [3]. For the same compound, the outcome in assay [5], in assay [6] and in assay [7] was inactive.

Turning to `CN(c1ccc(NC(=O)Nc2cc(C(C)(C)C)on2)cc1)c1ccnc(NCCN2CCOCC2)n1`, the growth inhibition is 18% in assay [1] and 95% (active) in assay [4]. The inhibition in assay [2] was 51% (active); in assay [3] it was -5%. In addition, the result in assay [5], in assay [6] and in assay [7] was inactive.

As for `CC(=O)Nc1ccc(Nc2ncc([N+](=O)[O-])c(Nc3ccccc3C(N)=O)n2)cc1`, the growth inhibition in assay [1] is 97% (active); in assay [4], 98% (active). Besides, the inhibition is 42% in assay [2] and 2% in assay [3]. Besides, the result in assay [5], in assay [6] and in assay [7] was inactive.

As to `O=C(Nc1cccc(-c2nn3ccccc3c2-c2ccnc(Nc3ccc(-c4ccn[nH]4)cc3)n2)c1)c1c(F)cccc1F`, the result in assay [8] and in assay [6] was inactive.

On to `C(=N\Nc1nccc2sc(-c3ccccc3)cc12)/c1cccnc1`, for which the growth inhibition was 10% in assay [1] and 97% (active) in assay [4]. Moreover, the inhibition in assay [2] is -9%; in assay [3] it was 8%. For the same compound, the outcome in assay [5], in assay [6] and in assay [7] was inactive.

Consider `CC(=O)c1ccc(NC(=O)Nc2ccc(N(C)c3ccnc(Nc4cccc(CS(C)(=O)=O)c4)n3)cc2)cc1`, for which the growth inhibition was 98% (active) in assay [1] and 100% (active) in assay [4]. Further, the inhibition in assay [2] was 86% (active); in assay [3], -1%. For the same compound, the result in assay [5], in assay [6] and in assay [7] was inactive.

As for `CS(=O)(=O)Nc1cccc(-c2cnc3[nH]cc(-c4cccc(CN)c4)c3c2)c1`, the growth inhibition in assay [1] was 82% (active); in assay [4], 96% (active). Besides, the inhibition in assay [2] is 25%; in assay [3] it was -2%. Besides, the outcome in assay [8], in assay [6] and in assay [7] was inactive.

For `COc1c(CN2CCCC2)cccc1-c1cc2c(-c3ccc(C(=O)O)c(C(C)C)c3)ccnc2[nH]1`, the growth inhibition in assay [1] was 98% (active); in assay [4] it was 99% (active). The inhibition in assay [2] is 56% (active); in assay [3] it was -1%. The result in assay [5], in assay [6] and in assay [7] was inactive.

Take `CCN(CC)CCNc1nccc(N(C)c2ccc(NC(=O)Nc3cc(C(F)(F)F)ccc3F)cc2)n1`: the figures for the growth inhibition in assay [1] and in assay [4] were 25% and 97% (active), respectively. The inhibition in assay [2] is 74% (active); in assay [3], 1%. The result in assay [5], in assay [6] and in assay [7] was inactive.

Turning to `O=C(O)c1cccnc1Sc1ccc(Cl)cc1`, the growth inhibition was 4% in assay [1] and 100% (active) in assay [4]. Also, the inhibition is 5% in assay [2] and 3% in assay [3]. The outcome in assay [5], in assay [6] and in assay [7] was inactive.

Regarding `C#CCNC(=O)c1ccc(-c2ccnc(Nc3cccc(CCCN4CCOCC4)c3)n2)s1`, the growth inhibition in assay [1] is 45%; in assay [4], 82% (active). The inhibition is 54% (active) in assay [2] and -4% in assay [3]. For the same compound, the result in assay [5], in assay [6] and in assay [7] was inactive.

Turning to `Cc1ccc(S(=O)(=O)Nc2ccc(Nc3nccc(Nc4cccc5[nH]ncc45)n3)cc2)cc1`, the growth inhibition in assay [1] was 5%; in assay [4], 90% (active). In addition, the inhibition in assay [2] was 57% (active); in assay [3], 6%. The outcome in assay [5], in assay [6] and in assay [7] was inactive.

On to `CCN(CC)CCCNc1nccc(N(C)c2ccc(NC(=O)Nc3cc(C(F)(F)F)ccc3F)cc2)n1`, for which the results for the growth inhibition in assay [1] and in assay [4] were 19% and 94% (active), respectively. Further, the results for the inhibition in assay [2] and in assay [3] were 96% (active) and -6%, respectively. Also, the outcome in assay [5], in assay [6] and in assay [7] was inactive.

Turning to `N=C(N)c1ccc(Nc2nccc(Nc3nc(-c4ccccc4)cs3)n2)cc1`, the growth inhibition was 75% (active) in assay [1] and 96% (active) in assay [4]. For the same compound, the figures for the inhibition in assay [2] and in assay [3] were 13% and -8%, respectively. The result in assay [5], in assay [6] and in assay [7] was inactive.

On to `CS(=O)(=O)Cc1cccc(Nc2ncc(Cl)c(Nc3cccnc3C(N)=O)n2)c1`, for which the growth inhibition in assay [1] was 97% (active); in assay [4], 96% (active). Also, the inhibition in assay [2] was 56% (active); in assay [3], -3%. Besides, the result in assay [5], in assay [6] and in assay [7] was inactive.

On to `CCN(CC)CCNC(=O)c1ccc(Nc2ncc([N+](=O)[O-])c(Nc3ccccc3OC)n2)cc1`, for which the figures for the growth inhibition in assay [1] and in assay [4] were 58% (active) and 97% (active), respectively. Moreover, the inhibition in assay [2] was 59% (active); in assay [3] it was -6%. For the same compound, the outcome in assay [5], in assay [6] and in assay [7] was inactive.

Turning to `CN(C)CCNCc1nc(-c2ccc3c(Nc4ccc(Oc5ccccc5)cc4)ccnc3c2)cs1`, the growth inhibition in assay [1] is 100% (active); in assay [4], 101% (active). The results for the inhibition in assay [2] and in assay [3] were 8% and 6%, respectively. In addition, the result in assay [8], in assay [6] and in assay [7] was inactive.

As to `Nc1ncc(-c2cccc(F)c2)cc1-c1nc2ccc(F)cc2[nH]1`, the growth inhibition in assay [1] is 88% (active); in assay [4] it was 100% (active). Also, the inhibition in assay [2] is 54% (active); in assay [3] it was -3%. In addition, the result in assay [5], in assay [6] and in assay [7] was inactive.

With `Cn1nc(-c2ccc(NC(=O)Nc3ccc4ccccc4c3)c(F)c2)c2cnc(NCCN3CCOCC3)nc21`, the figures for the growth inhibition in assay [1] and in assay [4] were 3% and 93% (active), respectively. In addition, the inhibition in assay [2] is 62% (active); in assay [3], 1%. Moreover, the outcome in assay [5], in assay [6] and in assay [7] was inactive.

For `N=C(N)c1ccc(Nc2nc(Nc3ccc(-c4ccccc4)cc3)ncc2[N+](=O)[O-])cc1`, the growth inhibition was 35% in assay [1] and 99% (active) in assay [4]. Moreover, the inhibition in assay [2] is 11%; in assay [3], -3%. In addition, the outcome in assay [5], in assay [6] and in assay [7] was inactive.

Take `CN(c1ccc2c(c1)nc(NCc1ccc(F)cc1)n2C)c1ccnc(Nc2ccc(CS(C)(=O)=O)cc2)n1`: the growth inhibition in assay [1] is 79% (active); in assay [4], 97% (active). The inhibition is 48% in assay [2] and 7% in assay [3]. Besides, the outcome in assay [5], in assay [6] and in assay [7] was inactive.

In the case of `CS(=O)(=O)Cc1ccc(Nc2ncc(Cl)c(Nc3cccnc3C(N)=O)n2)cc1`, the growth inhibition in assay [1] and in assay [4] was 97% (active) each time. Besides, the inhibition in assay [2] was 54% (active); in assay [3] it was -4%. Further, the outcome in assay [5], in assay [6] and in assay [7] was inactive.
